Screening results deposited in PubChem by National Center for Advancing Translational Sciences (NCATS).
Only some compounds are listed: those with a hit (about 15% of all), similar ones and a draw of the others.
ELG1 repair inh = qHTS screen for small molecules that inhibit ELG1-dependent DNA repair in human embryonic kidney (HEK293T) cells expressing luciferase-tagged ELG1 | Potency, µM (highest dose often 46.1 µM), for inactives: at the top dose activity change, negative = inhibition, hits mostly inhibitors | 330,000 compounds, 2.3% hits | HEK293T ELG1-luciferase reporter, luminescence, 16 h; DNA damage induced by 5-fluorouridine; note: nearly all actives have a fitted effect of over 55% in size
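HEK293T cells expressing luciferase-tagged ELG1 (2,000/well) received 5-Fluorouridine plus compound or DMSO for 16 hr at 37 °C. Luciferase was read by ONE-Glo luminescence after 30 min at room temperature.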
TDP1 cell noCPT = qHTS for Inhibitors of human tyrosyl-DNA phosphodiesterase 1 (TDP1): qHTS in cells in absence of CPT | DT40 Tdp1-/- hTDP1 cells, no CPT, ATP luminescence, 48 h | Potency, µM (titrated, usually from 46.2 µM), for inactives: at the highest dose activity change, negative = growth inhibition, usual class: inhibitors | 420,000 compounds, 15% hits; note: nearly all actives have a fitted effect of over 55% in size
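Seeded 400 DT40-hTDP1 cells/well (vehicle DMSO, no 20 nM CPT); pinned compounds; ≥48 hr at 37 °C; CellTiter-Glo luminescence as viability measure.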
RORgamma inh = qHTS for inhibitors of ROR gamma transcriptional activity; Drosophila S2 Gal4-RORgamma UAS-luciferase reporter, 20 h; Potency, µM (doses to about 53.6 µM), inactives show at the top dose activity change, negative = inhibition, most hits filed as inhibitors; 310,000 compounds, 5.4% hits; AID 2551, 2010; note: nearly all actives have a fitted effect of over 60% in size
Target sequence (P51450 whole entry, looked up, the tested form may be a part): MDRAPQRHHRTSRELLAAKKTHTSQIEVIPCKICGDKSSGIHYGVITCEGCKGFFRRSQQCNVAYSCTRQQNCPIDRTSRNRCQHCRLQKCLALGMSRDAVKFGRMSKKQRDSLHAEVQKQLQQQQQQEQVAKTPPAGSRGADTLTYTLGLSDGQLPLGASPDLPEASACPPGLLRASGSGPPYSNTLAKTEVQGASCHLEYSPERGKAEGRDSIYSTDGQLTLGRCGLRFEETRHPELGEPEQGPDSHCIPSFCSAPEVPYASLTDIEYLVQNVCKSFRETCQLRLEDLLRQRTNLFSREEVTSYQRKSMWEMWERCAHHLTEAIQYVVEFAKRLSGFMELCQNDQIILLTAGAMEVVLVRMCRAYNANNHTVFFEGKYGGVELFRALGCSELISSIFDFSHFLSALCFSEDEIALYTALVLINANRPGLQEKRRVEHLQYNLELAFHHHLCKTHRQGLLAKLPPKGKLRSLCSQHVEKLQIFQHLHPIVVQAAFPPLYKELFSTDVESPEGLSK
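Read-out: Photinus luciferase luminescence; inhibitors lower reporter signal. Insect Schneider cells with Gal4-ROR gamma fusion under metallothionein promoter, UAS reporter; 700 uM final copper sulfate induction, 20 hr, ambient temperature.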
ALOX12 inh = Primary qHTS assay for inhibitors of human arachidonate 12S-lipoxygenase (ALOX12): Round 2; Polyunsaturated fatty acid lipoxygenase ALOX12 (Homo sapiens), P18054; 580,000 compounds, 1.1% hits; Potency, µM (top dose mostly 108 µM), without a hit: top-dose activity change, negative = inhibition, most hits filed as inhibitors; purified 12hLO, xylenol orange hydroperoxide absorbance
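Purified human 12hLO at 150 nM in 25 mM Hepes, 0.01% Triton X-100, pH 7.0, preincubated 15 min at room temperature with compound. Reaction started with 40 uM arachidonic acid, 30 min at room temperature. Hydroperoxide measured by Fe-xylenol orange, 573/405 nm absorbance ratio.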
TDP1 cell CPT = qHTS for Inhibitors of human tyrosyl-DNA phosphodiesterase 1 (TDP1): qHTS in cells in presence of CPT | 420,000 compounds, 12% hits | AID 686979, 2013 | Potency, µM (series often up to 46.2 µM), inactives show top-dose activity change, negative = growth inhibition, hits mostly inhibitors | chicken DT40 Tdp1-/-;hTDP1 cells + 20 nM CPT, ATP luminescence, 48 h; note: nearly all actives have a fitted effect of over 55% in size
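Chicken DT40 Tdp1-/- cells stably complemented with human TDP1 were seeded at 400 cells/well in medium containing 20 nM camptothecin, exposed to pin-transferred compounds, and grown at 37 °C for at least 48 hr. Viability was read as ATP luminescence.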
VP16 counter = VP16 counterscreen qHTS for inhibitors of ROR gamma transcriptional activity. Drosophila S2 Gal4-VP16 UAS-luciferase, luminescence, 20 h. Potency, µM (highest dose often 53.6 µM), without a hit: top-dose activity, negative = inhibition, actives largely listed as inhibitors. 310,000 compounds, 3.5% hits. AID 2546, 2010;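 note: Gal4-VP16 expression switched on by copper sulfate through the metallothionein promoter; nearly all actives have a fitted effect of over 50% in size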
* marks the source's active call; other numbers are inactive results; ? = inconclusive; · = no result shown; [ ] = dose if it differs, or a comment. Calls come from the whole dose curve; as a rule, active = well fitted curve in the direction sought with a large enough effect; inconclusive = small, poorly fitted or top-dose-only effect, or another doubt; inactive = no such curve, though single readings can be large; an effect the other way counts as inactive or inconclusive. % is set by controls: 0 for no effect and ±100 for the full control effect; potency is the fitted concentration of half-maximal effect.

SMILES	ELG1 repair inh	TDP1 cell noCPT	RORgamma inh	ALOX12 inh	TDP1 cell CPT	VP16 counter
Cc1ccc(NC(=O)C(C)Oc2ccccc2)cc1S(=O)(=O)N1CCCCCC1 (stereo not given)	?	23µM*	·	435%	?	·
CCn1c(=NC(=O)CSC(C)=O)sc2cc(F)ccc21	·	18µM*	?	-1%	?	7%
CCOC(=O)C1CCN(CC(O)COc2ccc(C(C)(C)C)cc2)CC1 (stereo not given)	-27%	16µM*	-16%	17%	?	-19%
COc1ccccc1Nc1nc(NCC2CCCO2)c2ccccc2n1 (stereo not given)	?	21µM*	35%	?	23µM*	-17%
O=C1NCCCCCCN(Cc2ccncc2)[C@@H]2CN(Cc3ccncc3)CC[C@@H]12	·	·	·	173%	·	·
CCCC(=O)NC(C)c1nc2ccccc2n1C (stereo not given)	11%	-5%	4%	-9%	-7%	4%
CN(C)S(=O)(=O)c1ccc(-c2cn3ccccc3n2)cc1	?	?	34%	-22%	-29%	18µM*
Cc1cccc(N2CCN(C(=O)c3noc4c3COc3ccc(C)cc3-4)CC2C)c1 (stereo not given)	10%	23µM*	12%	31%	?	5%
O=c1c2ccccc2nnn1CSc1nnc(C2COc3ccccc3O2)n1-c1ccccc1 (stereo not given)	?	?	39%	0%	21µM*	3%
Cc1cc(C(=O)Nc2cnn(Cc3ccc(Cl)cc3Cl)c2)no1	-5%	-24%	26%	-6%	-21%	-8%
COc1ccc(C)c2sc(=NC(=O)c3cccc(N4C(=O)CCC4=O)c3)n(C)c12	?	3%	13%	-15%	-12%	23%
Cc1nccc(-c2cccc(C(=O)O)c2)n1	·	·	·	-8%	·	·
COc1cccc(NC(=O)CN(C)CC(=O)Nc2ccc(C)cc2Cl)c1	-1%	13µM*	-14%	-21%	?	-8%
COCCn1c(C)cc(C(=O)COC(=O)c2cncc(Br)c2)c1C	?	?	11%	-2%	?	2%
Cc1nn(C)c(C)c1N1C(=O)c2cccc3c(N)ccc(c23)C1=O	6%	-10%	-5%	-29%	-26%	-1%
O=C(Oc1ccc(Sc2ccc(OC(=O)C3CC3)cc2)cc1)C1CC1	·	·	·	-21%	·	·
Cc1ccc(-c2cnc3ccccc3n2)cc1C	?	-26%	10µM*	-8%	-1%	?
CC1CCCCN1CCCNC(=O)c1sc2ncccc2c1-n1cccc1 (stereo not given)	·	-23%	·	4%	-24%	·
N#C/C(C(=O)NCc1ccccc1)=C1/N=C(NC(=O)c2cccs2)c2ccccc21	?	10µM*	19%	0%	16µM*	-8%
C[C@H]1CN([C@@H](C)CO)C(=O)c2cccc(NC(=O)Nc3ccc(C(F)(F)F)cc3)c2O[C@@H]1CN(C)S(=O)(=O)c1ccccc1	?	21µM*	·	3%	?	·
O=C(CN1CCc2ccccc2C1)N1N=C(c2ccco2)CC1c1cccs1 (stereo not given)	·	·	·	18%	·	·
COc1cccc(C(=O)NCc2ccc3c(c2)OCO3)c1OC	14%	-6%	-1%	5%	15%	-11%
COc1ccc2c(c1)O[C@@H](c1ccc3c(c1)OCO3)[C@H](OC(=O)NCc1ccc3c(c1)OCO3)C2=O	·	·	-9%	·	·	-9%
Cc1cccc2c1Sc1ccc(Cl)cc1CC2N1CCNCC1 (stereo not given)	·	18µM*	·	·	16µM*	·
NNS(=O)(=O)c1ccc(Cc2ncc(C(F)(F)F)cc2Cl)s1	1%	6%	-2%	-27%	-7%	-6%
SMILES	ELG1 repair inh	TDP1 cell noCPT	RORgamma inh	ALOX12 inh	TDP1 cell CPT	VP16 counter
COc1cccc(-c2cc(C(F)(F)F)nc(NCc3ccc(F)cc3)n2)c1	·	?	·	-25%	?	·
O=C(N/N=C/c1ccco1)c1cc([N+](=O)[O-])cc([N+](=O)[O-])c1	1%	?	5.6µM*	?	-18%	10µM*
COc1cc(-c2cnc3c(NC=O)cc(-c4ccc(C)cc4)cn23)cc(OC)c1OC	·	0.1µM*	·	?	0.16µM*	·
CCCCC(=O)NC1CCN(c2cn[nH]c(=O)c2)CC1	·	·	·	12%	·	·
COc1ccccc1CNc1nc(NCc2cccc(OC)c2OC)c2sccc2n1	·	7.3µM*	·	?	4.6µM*	·
c1ccc(Nc2ccccn2)cc1	26%	26µM*	16%	2%	?	17%
CSc1ccc(NC(=O)N2CC=C(n3c(=O)[nH]c4ccccc43)CC2)cc1	23µM*	8.2µM*	27%	-9%	8.2µM*	4%
NC(=O)c1ccsc1NC(=O)COC(=O)c1c(F)cccc1Cl	?	8.2µM*	·	1%	?	·
